PAFAH2 inh: PAFAH2 enzyme inhibitors, primary screen, biochemical, fluorescence polarization, human; Platelet-activating factor acetylhydrolase 2, cytoplasmic (Homo sapiens), Q99487; inhibition, % at 3.39 µM; actives 0.99% (n = 340,000); AID 492956, 2010; recombinant PAFAH2, FP-rhodamine activity probe;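 active = inhibition above the mean over all tested compounds plus 3 SD, cut at about 30% in these data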;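 note: inhibitors block probe labeling of enzyme so polarization drops; 0% = enzyme with DMSO and 100% = wells lacking PAFAH2 protein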
PAFAH1B3 FP inh: PAFAH1B3 enzyme inhibitors, primary screen, biochemical, fluorescence polarization, human. Platelet-activating factor acetylhydrolase IB subunit alpha1 (Homo sapiens), Q15102. recombinant PAFAH1B3, FP-rhodamine probe. inhibition, % at 3.39 µM. actives 0.28% (n = 340,000);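 active = inhibition above the screen-wide average of all tested compounds plus 3 SD, cut at about 25% in these data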;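 note: 0% = enzyme with DMSO only and 100% = wells lacking PAFAH1B3 protein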
Target sequence (Q15102 whole entry, looked up): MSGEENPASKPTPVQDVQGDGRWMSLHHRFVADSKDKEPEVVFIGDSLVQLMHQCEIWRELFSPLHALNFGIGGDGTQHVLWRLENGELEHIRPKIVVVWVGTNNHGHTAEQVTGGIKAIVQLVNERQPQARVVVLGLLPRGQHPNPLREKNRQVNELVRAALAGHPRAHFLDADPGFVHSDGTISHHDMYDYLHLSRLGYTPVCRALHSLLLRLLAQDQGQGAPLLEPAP
Fam108B counter: mouse Fam108B serine hydrolase inhibitors, primary screen, counter-screen for RBBP9 inhibitor project, biochemical, fluorescence polarization. recombinant Fam108B, FP-Rh probe fluorescence polarization. inhibition, % at 9.51 µM. actives 0.33% (n = 300,000). AID 1947, 2009;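 active = inhibition above the screen mean inhibition plus 3 SD, computed separately per campaign, cut at about 18% in these data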;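 note: inhibitors lower polarization as less probe binds the enzyme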
PAFAH1B2 inh: PAFAH1B2 enzyme inhibitors, primary screen, biochemical, fluorescence polarization, human. actives 1.2% (n = 340,000). inhibition, % at 3.39 µM. AID 492953, 2010. Platelet-activating factor acetylhydrolase IB subunit alpha2 (Homo sapiens), P68402. recombinant PAFAH1B2, FP-rhodamine activity probe;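 active = inhibition above the mean of all tested compounds plus 3 SD, cut at about 24% in these data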;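 note: 0% = enzyme with DMSO and 100% = wells lacking PAFAH1B2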
pPAFAH FP inh: pPAFAH enzyme inhibitors, primary screen, biochemical, fluorescence polarization, human | Platelet-activating factor acetylhydrolase (Homo sapiens), Q13093 | recombinant pPAFAH, FP-rhodamine probe fluorescence polarization | inhibition, % at 3.39 µM | actives 1.5% (n = 330,000) | AID 463082, 2010;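 active = inhibition above the mean inhibition across the screen plus 3 SD, cut at about 25% in these data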;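 note: inhibitors block binding of the rhodamine activity-based probe so polarization drops; 0% = enzyme with DMSO and 100% = wells lacking pPAFAH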
PME-1 inh: PME-1 inhibitors via competitive probe labeling, primary screen, biochemical, fluorescence polarization, FP-Rh probe, HTS | Protein phosphatase methylesterase 1 (Homo sapiens), Q9Y570 | recombinant PME-1 | inhibition, % at 5.9 µM | actives 0.53% (n = 320,000) | AID 2130, 2009;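 active = inhibition above the campaign mean of all compounds plus 3 SD, cut at about 26% in these data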;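 note: competitive labeling of PME-1 active site by serine hydrolase directed probe; 0% = PME-1 with DMSO and 100% = wells lacking PME-1 enzyme; inhibitors block probe labeling so polarization falls and inhibition rises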
Target sequence (Q9Y570 whole entry, looked up): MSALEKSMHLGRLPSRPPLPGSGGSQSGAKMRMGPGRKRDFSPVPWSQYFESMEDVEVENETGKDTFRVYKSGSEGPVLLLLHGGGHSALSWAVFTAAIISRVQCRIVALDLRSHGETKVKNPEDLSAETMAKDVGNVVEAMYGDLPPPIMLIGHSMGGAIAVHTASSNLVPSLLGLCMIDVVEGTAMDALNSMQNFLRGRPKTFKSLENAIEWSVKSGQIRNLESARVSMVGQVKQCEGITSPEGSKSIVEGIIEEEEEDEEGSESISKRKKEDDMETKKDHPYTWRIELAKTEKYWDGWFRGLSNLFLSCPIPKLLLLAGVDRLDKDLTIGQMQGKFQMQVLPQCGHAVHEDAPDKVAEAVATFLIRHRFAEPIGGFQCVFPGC
pPAFAH FP conf: pPAFAH (PLA2G7) enzyme inhibitors, confirmation, biochemical, fluorescence polarization, human; recombinant pPAFAH, FP-Rh probe fluorescence polarization; AID 463230, 2010; inhibition, % at 3.39 µM; actives 72% (n = 2,300); shares compounds with pPAFAH FP inh;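 active = mean inhibition of the triplicate above the hit cutoff set for the earlier primary screen, cut at about 25% in these data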;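 note: 0% = enzyme with DMSO and 100% = wells lacking pPAFAH enzyme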
* hit, by the source's call. Hits are enriched below; roughly 2.8% of the tested compounds scored in any of these assays.

`O=CNc1ccccc1` gave PAFAH2 inh 3.2, PAFAH1B3 FP inh -1.8, PAFAH1B2 inh 3.3, pPAFAH FP inh 0.3 and PME-1 inh -2.7.
`Cc1cc(C)n(-c2ccc(C(=O)OCC(=O)c3ccc(Br)s3)cc2)n1` gave PAFAH2 inh 50.0*, PAFAH1B3 FP inh 4.1, Fam108B counter -5.4, PAFAH1B2 inh 2.1, pPAFAH FP inh 35.9*, PME-1 inh -2.9 and pPAFAH FP conf 27.0*.
O=C(O)c1cccc(N/N=C/c2cc(Br)cc(Br)c2O)c1 was read as PAFAH2 inh 36.8*, PAFAH1B3 FP inh 12.7, Fam108B counter 18.0, PAFAH1B2 inh 18.8, pPAFAH FP inh 45.4*, PME-1 inh 57.7* and pPAFAH FP conf 44.1*.
Screening Cc1cccc(C(=O)NCCN(C)C)c1 returned PAFAH2 inh 3.5, PAFAH1B3 FP inh -0.8, Fam108B counter -2.1, PAFAH1B2 inh 1.2, pPAFAH FP inh 0.4 and PME-1 inh 2.2.
`COC(=O)[C@]1(C)N[C@H](CN(C)C(=O)COc2ccccc2)[C@@H]2C(=O)N(C)C(=O)[C@@H]21` gave PAFAH2 inh 0.4, PAFAH1B3 FP inh 11.5, PAFAH1B2 inh 3.9 and pPAFAH FP inh 0.9.
CC1=NN(C(C#N)c2ccccc2C)C(C)(C)C1 (centres undefined) was read as PAFAH2 inh -0.5, PAFAH1B3 FP inh 8.2, Fam108B counter 0.3, PAFAH1B2 inh 4.7, pPAFAH FP inh -0.4 and PME-1 inh 2.1.
`C/C(=N\NC(=O)c1cc2ccccc2cc1O)c1cc2ccccc2o1` gave PAFAH2 inh 10.6, PAFAH1B3 FP inh 7.6, Fam108B counter 13.0, PAFAH1B2 inh 9.3, pPAFAH FP inh 41.4*, PME-1 inh -21.0 and pPAFAH FP conf 34.0*.
For O=C(NCCc1ccc2c(c1)OCCO2)c1cccc(S(=O)(=O)N2CCCC2)c1 the results were PAFAH2 inh 6.6, PAFAH1B3 FP inh 9.0, PAFAH1B2 inh -0.3, pPAFAH FP inh 35.9*, PME-1 inh 5.9 and pPAFAH FP conf -5.9.
Screening CCOc1ccc(C(=O)COC(=O)c2cc(=O)[nH]c3ccccc23)cc1 returned PAFAH2 inh -3.4, PAFAH1B3 FP inh 4.7, Fam108B counter -4.8, PAFAH1B2 inh -5.0, pPAFAH FP inh 2.5 and PME-1 inh -4.5.
Cc1cccc(-n2cc(-c3ccccc3)c3c(NN4CCOCC4)ncnc32)c1 was read as PAFAH2 inh -0.6, PAFAH1B3 FP inh -2.6, Fam108B counter 1.2, PAFAH1B2 inh -0.3, pPAFAH FP inh 74.6*, PME-1 inh -4.0 and pPAFAH FP conf 12.5.
`Fc1ccc(C2=Nc3cccc4cccc(c34)N2)cc1` gave PAFAH2 inh 0.8, PAFAH1B3 FP inh 11.7, Fam108B counter 7.5, PAFAH1B2 inh -1.8, pPAFAH FP inh 12.3 and PME-1 inh 2.8.
Screening CSc1ccc(C2NN=C(c3ccccc3)S2)cc1 (centres undefined) returned Fam108B counter 1.2, pPAFAH FP inh -0.6 and PME-1 inh -3.1.
`O=C(N/N=C/c1ccc(Sc2ccccn2)o1)c1cc2ccccc2cc1O` gave PAFAH2 inh 0.1, PAFAH1B3 FP inh 18.9, Fam108B counter 14.4, PAFAH1B2 inh 8.7, pPAFAH FP inh 52.5*, PME-1 inh -41.6 and pPAFAH FP conf 56.4*.
For CC(=O)N1CCN(c2ccc(Nc3nc(C)nc4c3oc3ccccc34)cc2)CC1 the results were PAFAH2 inh 2.3, PAFAH1B3 FP inh 2.1, Fam108B counter 0.9, PAFAH1B2 inh 5.8, pPAFAH FP inh 39.6*, PME-1 inh 8.2 and pPAFAH FP conf 34.2*.
Screening COc1ccc(CCNC2=C(Cl)C(=O)N(CCc3ccccc3)C2=O)cc1OC returned PAFAH2 inh 2.8, PAFAH1B3 FP inh 3.4, Fam108B counter -2.4, PAFAH1B2 inh 1.0, pPAFAH FP inh 5.3 and PME-1 inh -2.2.
Screening CN(Cc1ccc(Cl)c(Cl)c1)C(=O)c1ccccc1SCC(=O)N1CCCC1 returned PAFAH2 inh 3.4, PAFAH1B3 FP inh 5.4 and PAFAH1B2 inh 3.1.
`Nc1nc(-c2ccccc2)c(N=Nc2ccccc2Cl)s1` gave PAFAH2 inh 4.8, PAFAH1B3 FP inh 15.8, Fam108B counter 11.1, PAFAH1B2 inh 5.1, pPAFAH FP inh 38.9*, PME-1 inh 19.9 and pPAFAH FP conf 52.7*.
Screening O=C(CNC(=O)c1nc[nH]c1C(=O)NCc1ccccc1)OCc1ccccc1 returned PAFAH2 inh 4.0, PAFAH1B3 FP inh 14.3, Fam108B counter -3.3, PAFAH1B2 inh 8.4, pPAFAH FP inh 34.9*, PME-1 inh 2.3 and pPAFAH FP conf 23.8.
`N#C/C(=C\c1ccc(O)c(O)c1)C(=O)c1ccc(O)c(O)c1` gave PAFAH2 inh 78.6*, PAFAH1B3 FP inh 38.5*, Fam108B counter 1.9, PAFAH1B2 inh 53.6*, pPAFAH FP inh 93.0*, PME-1 inh -3.2 and pPAFAH FP conf 85.0*.
Cc1ccc(OCCC(=O)NNC(=O)c2ccccc2F)cc1 was read as PAFAH2 inh -1.2, PAFAH1B3 FP inh 0.2, PAFAH1B2 inh 7.1, pPAFAH FP inh 1.4 and PME-1 inh -1.8.
Cc1ccc(S(=O)(=O)N2CCN(C(=O)COC(=O)c3ccccn3)CC2)c(C)c1 was read as PAFAH2 inh 4.2, PAFAH1B3 FP inh 3.7, Fam108B counter 5.6, PAFAH1B2 inh 3.2, pPAFAH FP inh 43.8*, PME-1 inh 6.8 and pPAFAH FP conf 0.2.
For CC1=C(C)CC(C(=O)NC2CCN(C(C)C)CC2)C(C(=O)O)C1 (centres undefined) the results were PAFAH2 inh 7.5, PAFAH1B3 FP inh -1.9, Fam108B counter 2.2, PAFAH1B2 inh 1.4, pPAFAH FP inh -1.4 and PME-1 inh -2.8.
Screening CCOC(=O)c1cc(-c2c(Cl)cccc2Cl)no1 returned PAFAH2 inh -4.0, PAFAH1B3 FP inh 4.4, Fam108B counter 0.1, PAFAH1B2 inh -0.1, pPAFAH FP inh 4.8 and PME-1 inh -1.6.
Screening N#CC(C#N)=C(N)/C(C#N)=C/c1cc(O)c(O)c(O)c1 returned PAFAH2 inh 35.4*, PAFAH1B3 FP inh 38.7*, Fam108B counter -0.7, PAFAH1B2 inh 33.5*, pPAFAH FP inh 38.9*, PME-1 inh -7.0 and pPAFAH FP conf 59.9*.
